High-throughput results (PubChem)
This is a sample that favours compounds with a hit; in the whole collection about 3.4% have one here.
MITF primary: inhibitors of human MITF | inhibition, % at 2.6 µM | AlphaScreen MITF homodimerization, bead proximity signal | hit rate 0.91% among 650,000; in the data active = inhibition above about 50%;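 also: 0% = vehicle wells with protein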
TEAD-YAP inh: TEAD-YAP interaction inhibition | hit rate 1.4% among 640,000 | HEK-TIYL cells, TEAD-Gal4/YAP UAS-luciferase luminescence | AID 1259422 | inhibition, % at 9.12 µM; in the data active = inhibition above about 32%;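 also: 0% = median of test compound wells and 100% = reference inhibitor wells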
GPR151 activ: activates the human receptor GPR151 | Q8TDV0 | hit rate 1% among 650,000 | activation, % at 11.2 µM | PathHunter beta-arrestin GPR151 cells, luminescence; in the data active = activation above about 4.9%;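 also: 0% = median of compound wells and 100% = cells with positive control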
Target sequence (Q8TDV0 whole entry, looked up): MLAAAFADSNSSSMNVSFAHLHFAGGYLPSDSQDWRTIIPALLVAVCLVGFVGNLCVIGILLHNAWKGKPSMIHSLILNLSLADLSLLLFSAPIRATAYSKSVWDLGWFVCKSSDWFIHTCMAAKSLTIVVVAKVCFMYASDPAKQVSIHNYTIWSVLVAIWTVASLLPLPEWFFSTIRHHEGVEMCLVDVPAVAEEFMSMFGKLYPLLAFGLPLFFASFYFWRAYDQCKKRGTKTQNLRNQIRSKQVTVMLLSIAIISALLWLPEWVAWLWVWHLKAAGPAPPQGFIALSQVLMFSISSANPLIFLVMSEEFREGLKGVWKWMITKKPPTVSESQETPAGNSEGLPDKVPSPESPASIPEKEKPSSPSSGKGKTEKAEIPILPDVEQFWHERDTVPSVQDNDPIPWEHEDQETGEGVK
FBW7 activator: activators of human E3 ligase FBW7 | Q969H0 | AlphaScreen FBW7–phospho-cyclin E peptide binding, activator screen | normalized activity (activation), % at 26.1 µM | hit rate 0.13% among 650,000 | AID 1259310; in the data active = normalized activity above about 1.9%;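 also: purified mutant Fbw7 with reduced substrate affinity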
GPR151 confirm: confirmation of human GPR151 activators; shares compounds with GPR151 activ; GPR151 PathHunter beta-arrestin cells, luminescence, 90 min; % of EA-reagent control over plate median; 6,700 tested, under 10 active; AID 1508609; activation, % at 11.2 µM;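 active = mean percent activation across replicates above the confirmation screen cutoff of 4.91%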
GPR119 counter: counter-screen for GPR151 activators: effect on human GPR119 | hit rate 0.3% among 6,700 | activation, % at 11.2 µM | shares compounds with GPR151 activ | AID 1508611 | GPR119 PathHunter beta-arrestin cells, luminescence, 90 min; 0 = compound-well median, 100 = enzyme-acceptor control;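 active = mean percent activation in the counterscreen above 29.09%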;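 also: counterscreen on off-target GPR119 to flag nonselective hits from the GPR151 activator screen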
Active calls of the source: *; . = not tested or not shown; ! = a repeat was not active.

SMILES	MITF primary	TEAD-YAP inh	GPR151 activ	FBW7 activator	GPR151 confirm	GPR119 counter
Cc1ccc2nc3n(c2c1)C(=O)C1C2c4ccccc4C(c4ccccc42)C31 (stereo unspecified)	2	13	0	0	.	.
N#Cc1c(NC(=O)c2nn3c(C(F)(F)F)cc(-c4cccs4)nc3c2Cl)sc2c1CCCC2	-3	-1	9.2*	0	1	20
CCc1nc2ccccc2c(NC(=O)CN2CCC(C)CC2)c1C	44	-2	5.3*	0	0	-3
CNS(=O)(=O)c1ccccc1Nc1cc(NC(=O)Cc2ccc(OC)cc2)ncc1C(F)(F)F	-9	93*	11*	0	-1	-3
CC(=O)N1CCN(CC(=O)N2N=C(c3ccc4ccccc4c3)CC2c2ccccc2)CC1 (stereo unspecified)	-5	7	-1	0	.	.
N#Cc1cc(-c2nc(Nc3ccc(N4CCOCC4)cc3)ncc2F)cc(N2CCOCC2)c1	-2	4	-1	0	.	.
COCCn1c(C)cc2c(c1=O)C(c1ccc(Cl)cc1)C(C(=O)OC)=C(N)O2 (stereo unspecified)	-3	8	0	0	.	.
O=C(Cn1cnc2ccccc2c1=O)Nc1nc(-c2ccc(Cl)s2)cs1	-10	9	-1	0	.	.
C=CCc1cc(/C=C2/C(=O)NC(=O)N(c3ccc(OCC)cc3)C2=O)ccc1O	16	8	9.3*	0	1	-2
CC1CN(c2ccc([N+](=O)[O-])c(N3CCCCC3)c2)CCN1S(=O)(=O)c1ccccc1 (stereo unspecified)	-2	1	1	0	.	.
O=c1[nH]c(=O)n(-c2ccccc2)c(O)c1C=Nc1ccccc1Cl	-15	-1	-2	0	.	.
O=C(CSc1nc2[nH]ncc2c(=O)n1-c1ccc(Cl)cc1)c1ccc(Cl)cc1	4	4	-1	0	.	.
COc1cccc(C(=O)N2CCN(C3CCC(C)CC3)CC2)c1OC (stereo unspecified)	20	-7	-1	0	.	.
Cc1nc(N)n(N)c(=O)c1Cc1ccccc1	-9	-2	6.4*	0	1	-3
CC(=O)COC(=O)c1ccc2c(c1)C(=O)N(c1cccc(C(F)(F)F)c1)C2=O	9	6	1	0	.	.
CCOc1ccc(NC(=O)N2CCC(Cn3cnc4cc(C)c(C)cc43)CC2)cc1	7	10	5.8*	0	1	4
CN1C(=O)C(O)(CC(=O)c2cccnc2)c2ccccc21 (stereo unspecified)	18	9	14*	0	-1	-13
CCN(CC)S(=O)(=O)c1cc(C(=O)Nc2ccc(C)c(F)c2)ccc1F	8	-37	-1	0	.	.
C/C(=N\NC(=O)c1ccc([N+](=O)[O-])cc1Cl)c1ccc(O)cc1O	5	20	-1	0	.	.
CC(C)NC[C@H](O)COc1cccc2ccccc12	-18	1	8.0*!	0	2	5
Fc1ccccc1-c1cccc2ccc(N3CCN(c4ncnc5nc[nH]c45)CC3)nc12	-6	-7	6.3*	0	0	12
CCOc1cc(C2NC(=O)NC(C)=C2C(=O)OCCc2ccccc2)ccc1O (stereo unspecified)	-3	-4	0	0	.	.
CCn1cc(C(=O)N2CCC3(CC2)NC(=O)c2cccnc2N3C)cn1	-10	-4	0	0	.	.
CCOc1ccc2nc3sc(C(=O)Nc4ccccc4)c(N)c3cc2c1	8	-20	0	0	.	.
O=C(COc1ccccc1)c1ccc(O)c(O)c1O	22	-1	-1	0	.	.
SMILES	MITF primary	TEAD-YAP inh	GPR151 activ	FBW7 activator	GPR151 confirm	GPR119 counter
Cc1sc2nc(C3CC3)n(C3CCN(C(=O)c4ccccn4)CC3)c(=O)c2c1C	-13	-31	6.5*	0	1	3
COCCOC(=O)C1=C(C)NC2=C(C(=O)CC(c3ccc(OC)c(OC)c3)C2)C1c1cccc(Cl)c1 (stereo unspecified)	4	24	0	0	.	.
CCCCNC(=O)CN1C(=O)N(c2ccccc2)S(=O)(=O)c2ccccc21	-2	1	3	0	.	.
Cn1c(=O)c2c(SCC(=O)O)nc(-c3ccccc3Cl)nc2n(C)c1=O	-3	-2	4.9*	0	-1	0
COCCn1c(SCC#N)nnc1-c1ccc(O)cc1	9	6	0	0	.	.
Cc1cc(C(=O)/C=C/c2ccc(OCC(=O)O)cc2)c(C)s1	2	4	6.1*	0	0	-4
COc1ccc(CCN2C(=O)CCC2CCNCc2cccc(C(F)(F)F)c2)cc1 (stereo unspecified)	8	8	12*	0	0	9
Cc1cccc2cc(CN(Cc3ccco3)Cc3nnnn3C(C)(C)C)c(=O)[nH]c12	3	2	6.2*	0	0	2
COc1ccc(CCn2c(=O)c(C#N)cc3c(=O)n4cccc(C)c4nc32)cc1OC	-5	-13	7.4*	0	1	16
COc1cc(/C=C2\C(=O)N(C)C(=O)N(c3ccccc3)C2=O)cc(OC)c1O	-14	-4	0	0	.	.
COc1cc(Br)c(CN(C)CCN(C)C)cc1OC	-16	-3	1	0	.	.
O=c1oc2ccc(Br)cc2cc1-c1csc(-c2ccccc2)n1	-13	5	5.2*	0	-1	-2
CN1C2=C(C(=O)CCC2)C(c2ccc([N+](=O)[O-])cc2)C2=C1CCCC2=O	-7	-17	-1	0	.	.
O=C(Cn1c(=O)n(-c2ccccc2)c(=O)c2oc3ccccc3c21)N1CCCCC1	5	-6	5.1*	0	-1	-3
CCC(=O)c1cc(Br)ccc1O	-8	3	-1	0	.	.
COc1cccc(-c2n[nH]c(=S)n2Cc2ccco2)c1OC	11	-10	9.1*	1	1	6
CCOC(=O)C1=C(C)Nc2nc(SCc3cccnc3)nn2C1c1ccc(OC)cc1 (stereo unspecified)	9	-3	8.0*	0	0	7
O=C(NCCc1ccc(O)cc1)c1cccc(NC2CCN(Cc3ccccc3)CC2)n1	26	-3	-1	0	.	.
O=C(N/N=C/c1ccc([N+](=O)[O-])cc1)c1ccc(Br)cc1	4	-5	7.8*	0	1	-2
Cc1csc(NC(=O)C2CCC(C)(C(=O)O)C2(C)C)n1 (stereo unspecified)	2	-2	7.3*	0	-1	-10
CN1CCN(S(=O)(=O)c2ccc(C3CCCCC3)cc2)CC1	4	2	5.3*	0	1	-2
CCCC(=O)N(c1ccc2oc(C)c(C(=O)OCC)c2c1)S(=O)(=O)c1ccc2ccccc2c1	8	4	-2	0	.	.
